Measurements: the supplement of paper PMC10849652
About 8,800 targets were measured; listed, in parts, are those with a hit and a random draw of the rest. About 0.5% of all pairs of compound and target were hits.

Tests used:
Assay in all cases: log2 fold change, soluble protein after heating vs DMSO (PISA); higher = thermal stabilisation; K562 lysate, 10 uM; active = over 0.2 and 3.5 SD of the protein, either way, in both replicates (recomputed)
[1] = compound: C=CC(=O)N1CCC[C@@H](n2nc(-c3ccc(Oc4ccccc4)cc3)c3c(N)ncnc32)C1 [ibrutinib]
Method in brief: (§1)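 Dounce homogenisation of K562 pellets in PBS pH 7.4 with 1 mM MgCl2 produced a crude extract, used at 1 mg/mL protein. Exposure to 10 μM compound lasted 30 min, and aliquots were then heated for 3 min across 48°C-58°C, pooled and brought to 0.5% NP-40 at 4°C. The supernatant after 21,000xg for 90 min was quantified by TMTpro 16plex LC-MS/MS with channel sums equalised. Duplicate values are given as log-two fold change in thermal stability relative to solvent controls.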

[2] = compound: CC(=O)c1cnc2ccc(-c3cc(Cl)c(O)c(Cl)c3)nc2c1N[C@H]1CC[C@H](CN(C)C)CC1
Method in brief: as §1

[3] = compound: CC(C)(C)Cn1c(N)nc2ccc(-c3[nH]c(C(C)(C)C)nc3-c3ccc(F)cc3)nc21 [ralimetinib]
Method in brief: as §1

[4] = compound: CC(C)(O)CC(=O)NCCn1ccc2ncnc(Nc3ccc(Oc4cccc(C(F)(F)F)c4)c(Cl)c3)c21
Method in brief: as §1

[5] = compound: CC(C)C1=C2N=C(C=C(N2N=C1)NCC3=CC=CC=C3)NCCCCCCN
Method in brief: as §1

[6] = compound: CC1=C(C(CC(=O)N1)C2=CC=C(C=C2)C(F)(F)F)C(=O)NC3=C(C=C4C(=C3)C=NN4)F
Method in brief: as §1

[7] = compound: CC1=C(C2=C(C=C1)C(=O)C3=CC=CC=C3N2CCCN)C
Method in brief: as §1

[8] = compound: CC1=C(C=C(C=C1)NC(=O)C2=CC(=CC=C2)C(C)(C)C#N)NC3=CC4=C(C=C3)N=CN(C4=O)C
Method in brief: as §1

[9] = compound: CC1=C(C=C(C=C1)NC(=O)C2=CC(=CC=C2)N(C)C)NC(=O)C3=CC=C(C=C3)O
Method in brief: as §1

[10] = compound: CC1=CC=C(C=C1)SC2=C3C=C(SC3=CN=C2)C(=O)N
Method in brief: as §1

Measured: log2 fold change

PI4K2B (UniProt Q8TCG2)
inactive: [1] -0.028 | [2] 0.04 | [3] 0.103 | [4] 0.069 | [5] -0.063 | [6] -0.075 | [7] -0.005 | [8] -0.082 | [9] 0.001 | [10] 0.005

PSMB9 (UniProt P28065)
Chain of UniProt P28065 (P28065 whole entry, looked up): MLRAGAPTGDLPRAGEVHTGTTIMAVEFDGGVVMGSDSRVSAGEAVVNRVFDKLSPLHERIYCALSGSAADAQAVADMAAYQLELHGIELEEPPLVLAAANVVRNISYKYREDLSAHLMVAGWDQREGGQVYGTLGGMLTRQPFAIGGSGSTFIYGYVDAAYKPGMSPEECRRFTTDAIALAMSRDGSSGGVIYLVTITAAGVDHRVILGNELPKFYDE
inactive: [1] -0.073 | [2] -0.196 | [3] 0.052 | [4] -0.01 | [5] 0.011 | [6] 0.003 | [7] -0.047 | [8] 0.096 | [9] -0.027 | [10] -0.178

PRIM2 (UniProt P49643)
inactive: [1] 0.067 | [2] -0.05 | [3] 0.041 | [4] -0.025 | [5] -0.001 | [6] 0.015 | [7] -0.043 | [8] 0.028 | [9] 0.054 | [10] 0.009

PRRC2A (UniProt P48634)
inactive: [1] 0.006 | [2] -0.014 | [3] -0.01 | [4] -0.02 | [5] 0.002 | [6] 0.015 | [7] -0.003 | [9] 0.003 | [10] -0.026
active: [8] -0.26

PCBP2 (UniProt H3BRU6)
inactive: [1] 0.046 | [2] 0.016 | [3] 0.031 | [4] -0.018 | [5] -0.036 | [6] -0.055 | [7] 0.001 | [8] 0.141 | [9] 0.039 | [10] -0.031

PHKA2 (UniProt P46019)
inactive: [1] -0.032 | [2] 0.095 | [3] -0.022 | [4] -0.097 | [5] -0.016 | [6] -0.03 | [7] -0.076 | [8] 0.007 | [9] 0.013 | [10] -0.015

PIP4K2C (UniProt Q8TBX8)
inactive: [1] 0.012 | [2] 0.277 | [3] 0.039 | [4] -0.055 | [5] -0.055 | [6] -0.047 | [7] -0.027 | [8] 0.03 | [9] -0.027 | [10] -0.031

PGRMC1 (UniProt O00264)
Chain of UniProt O00264 (O00264 whole entry, looked up): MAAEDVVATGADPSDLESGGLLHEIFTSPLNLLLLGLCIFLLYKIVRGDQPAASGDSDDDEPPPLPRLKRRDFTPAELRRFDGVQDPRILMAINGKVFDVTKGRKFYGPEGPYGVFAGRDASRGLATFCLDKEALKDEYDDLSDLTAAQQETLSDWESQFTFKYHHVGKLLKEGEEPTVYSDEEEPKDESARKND
inactive: [1] 0.057 | [2] 0.013 | [3] 0.008 | [4] -0.01 | [5] -0.035 | [6] 0.004 | [7] 0.022 | [8] -0.066 | [9] -0.007 | [10] -0.005

PHKG2 (UniProt P15735)
Chain of UniProt P15735 (P15735 whole entry, looked up): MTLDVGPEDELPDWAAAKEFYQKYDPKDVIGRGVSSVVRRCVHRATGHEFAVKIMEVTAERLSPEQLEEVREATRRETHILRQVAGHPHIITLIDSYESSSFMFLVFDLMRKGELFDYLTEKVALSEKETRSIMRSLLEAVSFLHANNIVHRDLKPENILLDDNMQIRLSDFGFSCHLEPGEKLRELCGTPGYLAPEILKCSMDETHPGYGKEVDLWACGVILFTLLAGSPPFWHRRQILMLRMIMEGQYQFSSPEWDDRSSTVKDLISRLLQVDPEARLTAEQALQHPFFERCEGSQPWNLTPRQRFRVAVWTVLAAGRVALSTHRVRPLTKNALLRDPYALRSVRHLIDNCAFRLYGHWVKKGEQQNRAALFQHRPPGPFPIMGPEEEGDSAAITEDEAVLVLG
inactive: [1] -0.099 | [2] 0.168 | [3] 0.003 | [4] -0.011 | [5] 0.03 | [6] -0.029 | [7] -0.018 | [8] -0.018 | [9] -0.004 | [10] -0.027

PRKAR2A (UniProt P13861)
inactive: [1] 0.044 | [2] -0.064 | [3] 0.033 | [4] -0.032 | [5] 0.018 | [6] 0.015 | [7] 0.005 | [8] 0 | [9] 0.011 | [10] 0.036

PPCDC (UniProt Q96CD2)
Chain of UniProt Q96CD2 (Q96CD2 whole entry, looked up): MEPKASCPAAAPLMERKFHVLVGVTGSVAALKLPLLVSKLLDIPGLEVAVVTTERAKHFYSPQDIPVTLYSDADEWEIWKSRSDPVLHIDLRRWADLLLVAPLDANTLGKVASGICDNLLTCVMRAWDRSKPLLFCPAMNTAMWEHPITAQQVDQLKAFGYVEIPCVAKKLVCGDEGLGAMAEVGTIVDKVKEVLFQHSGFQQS
inactive: [1] 0.016 | [2] 0.023 | [3] 0.067 | [4] -0.157 | [5] 0.064 | [6] -0.023 | [7] -0.033 | [8] 0.019 | [9] -0.041 | [10] 0.003

PTPN2 (UniProt P17706)
inactive: [1] 0.016 | [2] -0.014 | [3] 0.014 | [4] -0.001 | [5] -0.029 | [6] -0.035 | [7] 0.045 | [8] -0.005 | [9] 0.017 | [10] 0.007

PGPEP1 (UniProt Q9NXJ5)
inactive: [1] -0.051 | [2] 0.02 | [3] -0.013 | [4] 0.013 | [5] 0.043 | [6] -0.078 | [7] 0.015 | [8] 0.123 | [9] -0.034 | [10] -0.053

PDCD6IP isoform 2 (UniProt Q8WUM4)
Chain of UniProt Q8WUM4 (Q8WUM4 whole entry, looked up): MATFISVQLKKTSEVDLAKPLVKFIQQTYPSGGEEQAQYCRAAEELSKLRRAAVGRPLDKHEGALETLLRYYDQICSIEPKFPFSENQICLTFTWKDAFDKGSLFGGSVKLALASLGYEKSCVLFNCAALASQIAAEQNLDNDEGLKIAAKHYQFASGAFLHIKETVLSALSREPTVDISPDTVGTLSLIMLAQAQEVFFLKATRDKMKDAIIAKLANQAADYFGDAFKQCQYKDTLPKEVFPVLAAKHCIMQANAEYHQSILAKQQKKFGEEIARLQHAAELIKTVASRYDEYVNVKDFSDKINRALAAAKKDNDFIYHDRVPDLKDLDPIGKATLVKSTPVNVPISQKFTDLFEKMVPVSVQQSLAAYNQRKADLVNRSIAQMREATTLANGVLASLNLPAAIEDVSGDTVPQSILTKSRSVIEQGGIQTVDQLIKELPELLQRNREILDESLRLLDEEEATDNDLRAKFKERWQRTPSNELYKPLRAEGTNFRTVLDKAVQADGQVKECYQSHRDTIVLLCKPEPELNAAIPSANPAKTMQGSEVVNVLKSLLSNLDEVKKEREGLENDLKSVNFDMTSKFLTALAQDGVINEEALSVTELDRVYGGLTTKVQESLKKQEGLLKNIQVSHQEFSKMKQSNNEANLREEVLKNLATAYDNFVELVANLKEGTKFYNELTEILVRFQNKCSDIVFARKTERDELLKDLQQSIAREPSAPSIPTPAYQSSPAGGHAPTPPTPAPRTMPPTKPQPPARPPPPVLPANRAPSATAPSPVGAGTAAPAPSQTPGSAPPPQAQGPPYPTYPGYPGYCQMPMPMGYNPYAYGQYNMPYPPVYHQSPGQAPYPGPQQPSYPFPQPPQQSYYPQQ
inactive: [1] -0.035 | [2] 0.009 | [3] 0.003 | [4] 0.025 | [5] 0.013 | [6] -0.006 | [7] 0.046 | [8] -0.013 | [9] 0.029 | [10] 0.016

PRMT7 (UniProt Q9NVM4)
inactive: [1] 0.043 | [2] -0.016 | [3] 0.042 | [4] -0.01 | [5] 0.017 | [6] 0 | [7] -0.008 | [8] 0.013 | [9] 0.031 | [10] 0.008

POLR2M (UniProt P0CAP2)
Chain of UniProt P0CAP2 (P0CAP2 whole entry, looked up): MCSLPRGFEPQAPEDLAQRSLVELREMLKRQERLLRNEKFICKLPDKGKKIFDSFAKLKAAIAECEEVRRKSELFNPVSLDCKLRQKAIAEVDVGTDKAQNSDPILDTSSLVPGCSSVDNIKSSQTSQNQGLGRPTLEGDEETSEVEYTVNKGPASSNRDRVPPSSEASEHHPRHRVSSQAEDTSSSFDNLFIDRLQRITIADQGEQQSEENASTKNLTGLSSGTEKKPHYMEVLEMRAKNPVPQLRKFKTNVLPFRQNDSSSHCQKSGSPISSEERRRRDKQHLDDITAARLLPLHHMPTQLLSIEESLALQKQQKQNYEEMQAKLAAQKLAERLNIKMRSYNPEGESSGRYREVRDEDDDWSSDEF
inactive: [1] -0.011 | [2] 0.014 | [3] -0.018 | [4] -0.042 | [5] -0.001 | [6] -0.014 | [7] -0.046 | [8] -0.055 | [9] -0.008 | [10] 0.007

PGGT1B (UniProt P53609)
Chain of UniProt P53609 (P53609 whole entry, looked up): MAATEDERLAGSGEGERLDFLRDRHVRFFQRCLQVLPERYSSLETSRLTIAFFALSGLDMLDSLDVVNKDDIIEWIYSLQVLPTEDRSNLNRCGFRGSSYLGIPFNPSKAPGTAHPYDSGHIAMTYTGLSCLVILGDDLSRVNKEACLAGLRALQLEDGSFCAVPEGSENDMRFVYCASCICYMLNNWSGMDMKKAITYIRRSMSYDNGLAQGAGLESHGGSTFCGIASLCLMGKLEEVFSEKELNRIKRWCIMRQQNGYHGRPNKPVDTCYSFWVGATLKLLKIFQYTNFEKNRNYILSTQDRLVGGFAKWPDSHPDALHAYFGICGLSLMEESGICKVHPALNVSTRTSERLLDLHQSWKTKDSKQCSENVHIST
inactive: [1] -0.018 | [2] 0.004 | [3] -0.015 | [4] 0.03 | [5] -0.092 | [6] 0.002 | [7] 0.032 | [8] -0.039 | [9] -0.011 | [10] 0.007

PIP5K1A (UniProt Q99755)
Chain of UniProt Q99755 (Q99755 whole entry, looked up): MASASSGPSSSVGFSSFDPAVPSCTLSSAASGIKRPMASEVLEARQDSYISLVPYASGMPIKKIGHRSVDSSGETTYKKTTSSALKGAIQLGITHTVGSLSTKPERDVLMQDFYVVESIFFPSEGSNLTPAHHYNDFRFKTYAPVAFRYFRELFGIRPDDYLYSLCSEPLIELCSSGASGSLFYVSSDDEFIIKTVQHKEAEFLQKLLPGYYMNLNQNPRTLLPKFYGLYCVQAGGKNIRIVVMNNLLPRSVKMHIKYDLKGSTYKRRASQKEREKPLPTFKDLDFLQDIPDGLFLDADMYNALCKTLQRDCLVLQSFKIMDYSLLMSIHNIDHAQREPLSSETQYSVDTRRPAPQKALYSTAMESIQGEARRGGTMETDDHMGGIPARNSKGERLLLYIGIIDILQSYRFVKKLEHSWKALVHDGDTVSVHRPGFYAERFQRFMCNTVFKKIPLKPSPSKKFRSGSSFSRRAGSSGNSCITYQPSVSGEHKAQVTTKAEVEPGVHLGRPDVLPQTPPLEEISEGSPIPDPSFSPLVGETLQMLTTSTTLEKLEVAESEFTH
inactive: [1] 0.012 | [2] 0.201 | [3] -0.053 | [4] 0.001 | [5] 0 | [6] 0.056 | [7] -0.127 | [8] 0.105 | [9] 0.02 | [10] -0.053

PRKACB isoform 2 (UniProt P22694)
inactive: [1] -0.006 | [3] 0.033 | [4] -0.03 | [5] -0.013 | [6] 0.025 | [7] -0.014 | [8] -0.037 | [9] 0.014 | [10] -0.024
active: [2] 0.693

PIK3CD (UniProt O00329)
inactive: [1] -0.14 | [2] 0.222 | [3] -0.017 | [4] -0.123 | [5] -0.12 | [6] 0.021 | [7] -0.032 | [8] 0.04 | [9] 0.098 | [10] -0.056

POLR3E (UniProt Q9NVU0)
inactive: [1] 0.02 | [2] 0.018 | [3] 0.043 | [4] -0.006 | [5] 0.029 | [6] 0.025 | [7] -0.021 | [8] -0.004 | [9] 0.003 | [10] 0.007

PELO (UniProt Q9BRX2)
Chain of UniProt Q9BRX2 (Q9BRX2 whole entry, looked up): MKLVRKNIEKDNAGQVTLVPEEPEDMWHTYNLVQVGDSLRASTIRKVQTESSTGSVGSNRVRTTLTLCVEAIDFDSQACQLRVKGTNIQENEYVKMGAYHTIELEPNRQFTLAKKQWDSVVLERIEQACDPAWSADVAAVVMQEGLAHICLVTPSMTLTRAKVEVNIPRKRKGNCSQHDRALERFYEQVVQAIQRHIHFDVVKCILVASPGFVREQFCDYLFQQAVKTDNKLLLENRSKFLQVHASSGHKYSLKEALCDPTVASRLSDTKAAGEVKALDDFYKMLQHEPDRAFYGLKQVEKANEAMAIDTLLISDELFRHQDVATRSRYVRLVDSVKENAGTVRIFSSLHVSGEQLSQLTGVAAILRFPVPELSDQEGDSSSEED
inactive: [1] 0.034 | [2] -0.004 | [3] 0.04 | [4] -0.035 | [5] 0.005 | [6] -0.02 | [7] -0.012 | [8] -0.005 | [9] 0.001 | [10] 0.002

PREP (UniProt P48147)
inactive: [1] 0.019 | [2] 0 | [3] 0.015 | [4] 0.004 | [5] -0.008 | [6] 0.011 | [7] -0.009 | [8] -0.006 | [9] 0.006 | [10] 0.011

PRKD2 isoform 3 (UniProt Q9BZL6)
Chain of UniProt Q9BZL6 (Q9BZL6 whole entry, looked up): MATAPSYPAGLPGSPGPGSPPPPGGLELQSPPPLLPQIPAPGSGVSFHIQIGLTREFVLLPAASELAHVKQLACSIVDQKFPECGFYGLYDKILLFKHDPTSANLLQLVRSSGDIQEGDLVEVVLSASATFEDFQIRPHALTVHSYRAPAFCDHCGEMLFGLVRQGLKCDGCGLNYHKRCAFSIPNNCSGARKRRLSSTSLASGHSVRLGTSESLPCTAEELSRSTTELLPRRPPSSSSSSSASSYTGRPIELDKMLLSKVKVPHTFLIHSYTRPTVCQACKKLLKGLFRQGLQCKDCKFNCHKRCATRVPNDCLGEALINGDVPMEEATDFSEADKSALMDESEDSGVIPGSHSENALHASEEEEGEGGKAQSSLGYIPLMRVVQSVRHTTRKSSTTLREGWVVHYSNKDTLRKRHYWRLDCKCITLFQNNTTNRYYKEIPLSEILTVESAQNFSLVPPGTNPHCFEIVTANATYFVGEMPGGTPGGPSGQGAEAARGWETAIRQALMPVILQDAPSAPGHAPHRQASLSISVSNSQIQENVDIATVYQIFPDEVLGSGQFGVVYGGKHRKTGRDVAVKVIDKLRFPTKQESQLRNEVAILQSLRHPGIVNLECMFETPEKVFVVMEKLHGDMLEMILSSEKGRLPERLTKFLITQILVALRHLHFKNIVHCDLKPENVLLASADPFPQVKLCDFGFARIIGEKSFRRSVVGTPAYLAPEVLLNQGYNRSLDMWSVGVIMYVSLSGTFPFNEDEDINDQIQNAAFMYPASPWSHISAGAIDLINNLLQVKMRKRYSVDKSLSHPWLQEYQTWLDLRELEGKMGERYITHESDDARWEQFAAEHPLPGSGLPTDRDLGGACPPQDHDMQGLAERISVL
inactive: [1] 0.026 | [2] -0.065 | [3] 0.019 | [4] -0.122 | [5] 0.045 | [6] 0.04 | [7] -0.111 | [8] -0.034 | [9] 0.046 | [10] 0.007

PEX2 (UniProt P28328)
inactive: [1] 0.017 | [2] -0.114 | [3] 0.021 | [4] -0.098 | [5] 0.023 | [6] 0.14 | [7] -0.07 | [8] -0.002 | [9] 0.065 | [10] 0.035

PRKCSH isoform 2 (UniProt P14314)
inactive: [1] -0.125 | [2] 0.069 | [3] 0.012 | [4] -0.142 | [5] -0.004 | [6] 0.04 | [7] -0.017 | [8] 0.131 | [9] 0.132 | [10] -0.045

PPP1R8 (UniProt Q12972)
Chain of UniProt Q12972 (Q12972 whole entry, looked up): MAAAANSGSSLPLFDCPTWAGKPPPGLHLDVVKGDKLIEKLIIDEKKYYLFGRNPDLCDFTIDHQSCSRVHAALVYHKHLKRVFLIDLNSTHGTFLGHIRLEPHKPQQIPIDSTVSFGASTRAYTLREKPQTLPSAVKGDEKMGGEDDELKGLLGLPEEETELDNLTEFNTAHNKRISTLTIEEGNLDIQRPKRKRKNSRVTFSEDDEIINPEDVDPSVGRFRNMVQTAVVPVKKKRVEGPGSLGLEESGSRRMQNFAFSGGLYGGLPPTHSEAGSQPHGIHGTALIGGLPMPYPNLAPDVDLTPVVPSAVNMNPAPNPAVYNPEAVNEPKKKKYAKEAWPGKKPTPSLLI
inactive: [1] -0.029 | [2] -0.026 | [3] -0.039 | [4] -0.031 | [5] 0.011 | [6] -0.011 | [7] -0.034 | [8] 0.002 | [9] -0.036 | [10] -0.028

PDCD10 (UniProt Q9BUL8)
inactive: [1] 0.001 | [2] 0.062 | [3] 0 | [4] -0.006 | [5] -0.008 | [6] -0.02 | [7] 0.016 | [8] 0.021 | [9] -0.02 | [10] -0.02

PFAS (UniProt O15067)
inactive: [1] -0.007 | [2] -0.016 | [3] 0.03 | [4] 0.006 | [5] 0.003 | [6] -0.015 | [7] -0.003 | [8] -0.041 | [9] 0.032 | [10] 0.002

PHACTR4 isoform 2 (UniProt Q8IZ21)
inactive: [1] -0.009 | [2] -0.005 | [3] -0.009 | [4] -0.047 | [5] -0.019 | [6] 0.025 | [7] -0.028 | [8] 0.021 | [9] -0.016 | [10] -0.01

PPP1R11 (UniProt O60927)
Chain of UniProt O60927 (O60927 whole entry, looked up): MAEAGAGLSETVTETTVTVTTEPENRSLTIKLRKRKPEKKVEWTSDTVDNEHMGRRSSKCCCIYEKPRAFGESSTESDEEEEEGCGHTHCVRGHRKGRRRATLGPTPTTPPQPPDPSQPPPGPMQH
inactive: [1] -0.037 | [2] 0.058 | [3] 0.062 | [4] -0.021 | [5] -0.024 | [6] 0.1 | [7] 0.052 | [8] 0.059 | [9] -0.037 | [10] -0.01

PPP1R12B isoform 6 (UniProt O60237)
inactive: [1] 0.019 | [2] -0.112 | [3] 0.01 | [4] -0.251 | [5] 0.095 | [7] 0.106 | [8] 0.142 | [9] -0.012 | [10] -0.194

PYGO2 (UniProt Q9BRQ0)
inactive: [1] 0.064 | [3] 0.151 | [4] -0.122 | [5] -0.001 | [6] 0.005 | [7] 0.044 | [8] 0.011 | [9] -0.061
